A selection: hits, their analogues and other compounds. The true share with any hit is near 11%.
HEK cytotox: cytotoxic compounds in HEK 293 cells; HEK 293 viability, ATP luminescence (CellTiter-Glo), 48-72 h; Potency, µM (titrated, usually from 115 µM), actives largely listed as inhibitors; hit rate 6.6% among 94,000; AID 1345083; note: nearly all actives have a fitted effect of over 60% in size
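Luminescence from cellular ATP, measured with CellTiter-Glo, indicates HEK 293 viability. Cells plated at 250 cells/well are treated with compound for 48 or 72 hr at 37 degree Celsius before reagent addition.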
3T3 cytotox: cytotoxic compounds in NIH 3T3 cells | NIH 3T3 viability, CellTiter-Glo ATP luminescence, 48-72 h | Potency, µM (top dose mostly 96.7 µM), usual class: inhibitors | hit rate 4.3% among 94,000 | AID 1345082; note: nearly all actives have a fitted effect of over 55% in size
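Cytotoxicity was measured by CellTiter-Glo ATP luminescence after 48 or 72 h compound exposure at 37 °C. Mouse NIH 3T3 fibroblasts were seeded at 400 cells/well and dosed by 23 nL pin transfer.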
FLuc inh: blocks purified firefly luciferase enzyme activity; P08659; purified P. pyralis luciferase, luminescence, biochemical; Potency, µM (titrated, usually from 115 µM), actives largely listed as inhibitors; hit rate 2.5% among 76,000; AID 1347043; note: nearly all actives have a fitted effect of over 65% in size
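Inhibitors were tested against purified firefly luciferase in a biochemical, low-substrate format (both substrates at 10uM) and luminescence measured with a CCD imager.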
NPR1 antag: blocks ANP-stimulated signaling of human Npr1 receptor | P16066 | HEK293 hNpr1 GloSensor cGMP, ANP-stimulated luminescence | Potency, µM (doses to about 46.3 µM), actives largely listed as inhibitors | hit rate 1.6% among 76,000; calls by dose curve; note: nearly all actives have a fitted effect of over 60% in size
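Compound pre-incubated 30 min at room temperature on GloSensor-loaded HEK293 cells stably carrying hNpr1 and the pGS-40F cGMP biosensor. Stimulation uses hNppA at 0.1 nM final; luminescence is taken at baseline and 20 min post-agonist.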
Large screens that a line does not name were inactive. Unless noted, calls come from the whole dose curve; as a rule, active = well fitted curve in the direction sought with a large enough effect; inconclusive = small, poorly fitted or top-dose-only effect, or another doubt; inactive = no such curve, though single readings can be large; an effect the other way counts as inactive or inconclusive.

CC(C)(C)c1nnc2ccc(C(=O)NCc3ccccc3)cn12	3T3 cytotox inconclusive (no result: FLuc inh, NPR1 antag)
O=C(c1ccncc1)N1CCC2(CC1)N=C(c1ccc(Cl)cc1)NO2	HEK cytotox inconclusive
CCN1c2cc(C(=O)Nc3cc(C)ccc3OC)ccc2C(=O)N2CCCCCC21 (centres undefined)	HEK cytotox inconclusive, 3T3 cytotox inconclusive
CN1C[C@@H](NC(=O)c2ccccn2)C[C@H]1c1nc(-c2ccc(Cl)cc2)no1	HEK cytotox 89µM, 3T3 cytotox inconclusive, FLuc inh 71µM
COc1cccc2c1OCC(CNC(=O)c1ccccc1N1CCCC1)C2 (centres undefined)	HEK cytotox 89µM
Fc1cccc(CN2CCNc3cc(Nc4ccccc4)ncc3C2)c1	HEK cytotox 39.8µM, 3T3 cytotox 44.7µM, FLuc inh 31.6µM
CN(C)Cc1nnc(C2CCCN(C(=O)CN(C)c3ccccc3)C2)n1C (centres undefined)	none
O=C(NCc1cccs1)c1ccc2nc(-c3ccncc3)oc2c1	none (no result: FLuc inh, NPR1 antag)
CC1(C(=O)Nc2ccncc2)CCCc2cnc(Nc3ccccc3)nc21 (centres undefined)	HEK cytotox inconclusive, 3T3 cytotox inconclusive
O=C(NCc1ccncc1)C1c2ccccc2C(=O)N(Cc2ccccc2)C12CCCC2 (centres undefined)	HEK cytotox inconclusive, 3T3 cytotox inconclusive
Cc1cccc2c1nc1n2[C@@H](CNCc2ccc(C#N)cc2)COC1	HEK cytotox inconclusive, 3T3 cytotox inconclusive, NPR1 antag inconclusive
Cc1cn2nc(C(=O)NCc3ccc(F)cc3F)cc2c(N(C)Cc2ccccc2)n1	HEK cytotox inconclusive, 3T3 cytotox 35.5µM
Cn1cccc1CN1CCC2(CC1)CC(=O)N(c1ccccc1)c1ccccc1O2	HEK cytotox 22µM, 3T3 cytotox 40µM
COc1ncc(-c2nccc3c(=O)cc(N4CCN(C)CC4)oc23)cn1	3T3 cytotox 89µM
O=C(Nc1ccc(Cl)cc1)NC1CCN(Cc2cccc(-c3cccs3)c2)CC1	HEK cytotox 20µM, 3T3 cytotox 13µM (no result: FLuc inh, NPR1 antag)
Cc1ccc(-c2cc(-c3cccnc3)c3cncn3c2)cn1	HEK cytotox inconclusive, 3T3 cytotox 39.8µM
CN1CCN(C(=O)C2CCc3nc(N4CCN(C(=O)C5CCC5)CC4)sc3C2)CC1 (centres undefined)	none
O=C(C[C@@H]1CCNC[C@@H]1Cc1cc(-c2ccc(F)cc2)on1)Nc1ccccc1	HEK cytotox 40µM, 3T3 cytotox 35µM
Cc1cc2nc3n(c(=O)c2n1CC(=O)Nc1ccc(Br)cc1F)CCCCC3	HEK cytotox 25µM, 3T3 cytotox inconclusive
O=C(c1ccccc1)N1CCc2nc(C3CC3)nc(-c3ccc(Cl)cc3)c2C1	HEK cytotox inconclusive (no result: FLuc inh, NPR1 antag)
CC1=C(C(=O)OC(C)C)C(c2ccccc2C)N2C(CC(=O)N3CCCC3)=CSC2=N1 (centres undefined)	HEK cytotox inconclusive
FC(F)(F)c1cccc(-c2cc(-c3cccnc3)c3cncn3c2)c1	HEK cytotox inconclusive, 3T3 cytotox inconclusive
COc1ccc(Cn2c(C3CCN(C(=O)Cc4ccc(C)cc4)CC3)n[nH]c2=O)cc1	3T3 cytotox inconclusive
Cc1noc(C)c1S(=O)(=O)N1CCc2nn(Cc3ccccc3)c(=O)n2CC1	none (no result: FLuc inh, NPR1 antag)
O=C(c1ccc2cc[nH]c2c1)N1CCCC(Cc2noc(-c3ccccc3)n2)C1 (centres undefined)	HEK cytotox inconclusive, 3T3 cytotox 20µM
CC(C)C[C@@H]1N[C@H](C(=O)NCC2CC2)Cc2c[nH]c3cccc1c23	HEK cytotox 35µM, 3T3 cytotox inconclusive
CCn1cc(CN(C)C2CCc3nn(CC4CC4)c(=O)n3CC2)c(C)n1 (centres undefined)	none
NC(=O)[C@@H]1C[C@H](Oc2cccnc2)CN1S(=O)(=O)c1cccnc1	none (no result: FLuc inh, NPR1 antag)
O=C1CC2(CCN(Cc3ccc(F)cc3)CC2)Oc2ccccc21	HEK cytotox 50.1µM, 3T3 cytotox inconclusive
CN(Cc1cccc(C(F)(F)F)c1)CC1CC1	none (no result: FLuc inh, NPR1 antag)

Bioassay records as filed in PubChem.
